The values that follow come from PubChem BioAssay (NCATS).

Several values for one entry are separate records, joined by “and”; a condition that tells them apart may be missing. Equal values may be shown once. Values without a mark were called inactive. Records with an inconclusive call do not appear. Activity calls are given as the source filed them. Calls follow the shape of the dose curve; as a rule, active = well fitted curve in the direction sought with a large enough effect; inconclusive = small, poorly fitted or top-dose-only effect, or another doubt; inactive = no such curve, though single readings can be large; an effect the other way counts as inactive or inconclusive.

Experiment [1] in a line: Cell Viability - LYMP1-003 - Assay at 40 hr (AID 964). Also: nearly all actives have a fitted effect of over 60% in size. Also: potency is read from the fitted curve at half-maximal effect. The essentials: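 Cells were seeded at 2500 per well and incubated 5 hr at 37 C. Compounds were added across a concentration series and left 40 hr at 37 C. CellTiter-Glo was added for 30 min at room temperature before luminescence reading.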
The nature of experiment [2]: Cell Viability - LYMP2-005 (AID 967). Also: potency is read from the fitted curve at half-maximal effect. The essentials: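 Luciferase-based ATP quantitation served as the viability measure in human lymphoblastoid LYMP2-005 cells exposed to test compounds for 24 h at 37 C in complete culture medium. Potency (AC50) was obtained by fitting concentration-response curves with the Hill equation.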
A short description of experiment [3]: Cell Viability - LYMP2-011 (AID 969). Also: nearly all actives have a fitted effect of over 60% in size. Also: potency is read from the fitted curve at half-maximal effect. The essentials: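 2500 cells/well, 5 hr 37 C; compound added, 24 hr 37 C; CellTiter-Glo 30 min RT; luminescence. qHTS concentration-response, Hill-equation AC50. Tetraoctylammonium bromide positive control.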
The nature of experiment [4]: Cell Viability - LYMP2-023 (AID 975). Also: nearly all actives have a fitted effect of over 55% in size. Also: potency is read from the fitted curve at half-maximal effect. The essentials:
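2500 cells/well, 5 hr 37 C; cpd 24 hr 37 C; CellTiter-Glo, 30 min RT; luminescence. qHTS conc-response, Hill fit -> AC50. Pos ctrl tetraoctylammonium bromide.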

The nature of experiment [5]: Cell Viability - LYMP1-002 - Assay at 24 hr (AID 993). Also: potency is read from the fitted curve at half-maximal effect. The essentials: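 Cells plated 2500/well, 5 hr 37 C; compounds added, 24 hr 37 C; CellTiter-Glo added, 30 min RT; luminescence read. Tetraoctylammonium bromide positive control. Hill-equation AC50.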
Experiment [6] is described as follows: Cell Viability - LYMP1-002 - Assay at 40 hr (AID 994). Also: nearly all actives have a fitted effect of over 60% in size. Also: potency is read from the fitted curve at half-maximal effect. The essentials:
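Luminescent ATP signal served as the viability readout, with decreases taken as toxicity. Cells were treated with compounds across a concentration range for 40 hours at 37 C, and AC50 values came from standard Hill modeling.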

Experiment [7] can be described thus: Cellular Toxicity (caspase-3) Hek293 (AID 664).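 Also: cells exposed to compound for 16 h at 37 °C before readout.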 The settings on record: HEK293 caspase-3 activation, DMSO = 0%, 100 µM tamoxifen = 100%; at 92.2 µM (top of the series). The essentials:
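Cells plated, 5 hr at 37 °C; compounds added; 16 hr at 37 °C; Caspase-Glo 3/7 reagent, 20 min RT; luminescence read. Activation expressed relative to DMSO and 100 uM tamoxifen, AC50 by Hill model.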

In the case of `OC(c1ccc(Cl)cc1)(c1ccc(Cl)cc1)C(Cl)(Cl)Cl`, the Potency entry in experiment [1], in experiment [2], in experiment [3], in experiment [4], in experiment [5] and in experiment [6] was “inactive” in each case.
Take `[CH3][Hg][Cl]`: the caspase-3 activation in experiment [7] was -9.46%. The Potency in experiment [1] was 50.1 µM (active); in experiment [3], 3.98 µM (active); in experiment [4], 5.01 µM (active); in experiment [5] it was 39.8 µM (active).
Take `c1ccc2cc3c(cc2c1)-c1cccc2cccc-3c12`: the caspase-3 activation in experiment [7] was -1.28%. In addition, the Potency entry in experiment [1], in experiment [2], in experiment [3], in experiment [4], in experiment [5] and in experiment [6] was “inactive” in each case.
As to `Oc1c(Br)c(Br)c(Br)c(Br)c1Br`, the Potency entry in experiment [1], in experiment [2], in experiment [3], in experiment [4], in experiment [5] and in experiment [6] was “inactive” throughout.
On to `[Cd+2].[Cl-].[Cl-]`, for which the caspase-3 activation in experiment [7] is 1.43%. Moreover, in experiment [1], the Potency was 15.8 µM (active).
Regarding `C[C@@H]1CC[C@@]2(OC1)O[C@H]1[C@@H](O)[C@H]3[C@@H]4CC[C@H]5C[C@@H](O[C@@H]6O[C@H](CO)[C@H](O[C@@H]7O[C@H](CO)[C@@H](O)[C@H](O[C@@H]8OC[C@@H](O)[C@H](O)[C@H]8O)[C@H]7O[C@@H]7O[C@H](CO)[C@@H](O)[C@H](O[C@@H]8O[C@H](CO)[C@@H](O)[C@H](O)[C@H]8O)[C@H]7O)[C@H](O)[C@H]6O)[C@H](O)C[C@]5(C)[C@H]4CC[C@]3(C)[C@H]1[C@@H]2C`, the caspase-3 activation in experiment [7] is -8.63%. In addition, the Potency in experiment [1] is 7.94 µM (active); in experiment [2] it was 15.8 µM (active); in experiment [3] it was 20 µM (active); in experiment [4] it was 25.1 µM (active); in experiment [5] it was 7.94 µM (active); in experiment [6], 7.94 µM (active).
Consider `N#CC(Cl)Cl`, for which the caspase-3 activation in experiment [7] was 72.2% (active). Further, the Potency entry in experiment [1], in experiment [2], in experiment [5] and in experiment [6] was “inactive” each time. In addition, the Potency is 20 µM (active) in experiment [3] and 25.1 µM (active) in experiment [4].
As to `C(=NC1CCCCC1)=NC1CCCCC1`, the Potency entry in experiment [1], in experiment [2], in experiment [5] and in experiment [6] was “inactive” in each case.
In the case of `COP(=O)(OC)O/C(=C\Cl)c1cc(Cl)c(Cl)cc1Cl`, the caspase-3 activation in experiment [7] was -4.53%. In addition, the Potency result in experiment [1], in experiment [3], in experiment [4], in experiment [5] and in experiment [6] was “inactive” in each case.
For `FC(F)(F)c1ccc(Cl)cc1`, the caspase-3 activation in experiment [7] is 3.4%. In addition, the Potency result in experiment [1], in experiment [2], in experiment [3], in experiment [4], in experiment [5] and in experiment [6] was “inactive” in each case.
With `ClC1=C(Cl)C2(Cl)C3C(Cl)C(Cl)CC3C1(Cl)C2(Cl)Cl` (stereo unspecified), in experiment [7], the caspase-3 activation was 204% (active). Besides, the Potency result in experiment [2], in experiment [3] and in experiment [5] was “inactive” in each case.
Consider `N#CSCSC#N`, for which, in experiment [7], the caspase-3 activation is -10.2%. Besides, the Potency was 39.8 µM (active) in experiment [1]; 5.01 µM (active) in experiment [2]; 6.31 µM (active) in experiment [3]; 6.31 µM (active) in experiment [4]; 12.6 µM (active) in experiment [5]; 31.6 µM (active) in experiment [6].
Turning to `O=[N+]([O-])c1cc(C(F)(F)F)cc([N+](=O)[O-])c1Cl`, in experiment [7], the caspase-3 activation is -11.2%. Moreover, the Potency entry in experiment [1], in experiment [2], in experiment [5] and in experiment [6] was “inactive” in each case. For the same compound, the Potency in experiment [3] and in experiment [4] was 39.8 µM (active) in each case.
In the case of `O=C1C2(Cl)C3(Cl)C4(Cl)C(Cl)(Cl)C5(Cl)C3(Cl)C1(Cl)C5(Cl)C24Cl` (stereo unspecified), the caspase-3 activation in experiment [7] is 112% (active) and 177% (active). Besides, the Potency is 25.1 µM (active) and 50.1 µM (active) in experiment [1]; 39.8 µM (active) in experiment [2]; 63.1 µM (active) in experiment [3]; 50.1 µM (active) in experiment [4]; 31.6 µM (active) and 79.4 µM (active) in experiment [5]; 25.1 µM (active) and 50.1 µM (active) in experiment [6].
Consider `C#CCO`, for which, in experiment [7], the caspase-3 activation was 1.98%. In addition, the Potency entry in experiment [1], in experiment [2], in experiment [3], in experiment [4], in experiment [5] and in experiment [6] was “inactive” each time.
For `O=C(CCl)c1ccccc1`, the caspase-3 activation in experiment [7] is -9.68%. Also, the Potency is 10 µM (active) in experiment [2], 12.6 µM (active) in experiment [3] and 12.6 µM (active) in experiment [4]. The Potency entry in experiment [6] is “inactive”.
Turning to `CN(C)c1ccc(N=O)cc1`, the caspase-3 activation in experiment [7] is 9.09%. For the same compound, the Potency was 3.98 µM (active) in experiment [1]; 0.794 µM (active) in experiment [2]; 2 µM (active) in experiment [3]; 1.26 µM (active) in experiment [4]; 3.98 µM (active) in experiment [5]; 6.31 µM (active) in experiment [6].
